# ELG1 genotox = induces genotoxicity in HEK293T cells with luciferase-tagged ELG1; Potency, µM (series often up to 46 µM), without a hit: at the top dose activity change, positive = activation, usual class: activators; HEK293T ELG1-luciferase reporter, luminescence, 16 h; 330,000 compounds, 1.3% hits; also: % of control where 0% means no effect; nearly all actives have a fitted effect of over 60% in size
#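 Screening used a luciferase reporter fused to human ELG1 in HEK293T cells. Luminescence was read on a CCD plate imager after 16 hr exposure and 30 min ONE-Glo incubation.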
# SMN2 splice enh = enhancers of SMN2 splice variant expression; Potency, µM (highest dose often 46.1 µM), inactives show top-dose activity change, positive = activation, actives largely listed as activators; 210,000 compounds, 2.8% hits; HEK293 SMN2-luciferase splicing reporter, luminescence, 30-36 h; also: % of control where 0% means no effect; nearly all actives have a fitted effect of over 55% in size
#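 HEK293 cells carry an SMN2 minigene-luciferase reporter in which exon 7 inclusion puts luciferase in frame. Cells were seeded at 2000 cells/well, attached for 10-12 hours, then exposed to compounds for 30-36 hours at 37C before ONE-Glo luminescence.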
# NPC1 promoter act = activators of NPC1 promoter | 320,000 compounds, 2.4% hits | Huh7 NPC1 promoter luciferase reporter, 24 h | Potency, µM (top dose mostly 9.22 µM), without a hit: top-dose activation, most hits filed as activators | AID 485313; also: % of control where 0% means no effect; nearly all actives have a fitted effect of over 60% in size
#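 In 1536-well qHTS, Huh7 cells harboring an NPC1 promoter–luciferase construct received compound for 24 h; activation was quantified by luminescence following luciferase reagent addition.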
# FLuc counter = counter-screen for miR-21 project: firefly luciferase inhibitors or activators; 360,000 compounds, 6.9% hits; Potency, µM (doses to about 57.5 µM), inactives show at the top dose activity change, negative = inhibition, usual class: inhibitors; P08659; purified FLuc, Km substrates, luminescence inhibition;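 also: plate controls were vehicle for no effect and reference inhibitor for full effect; nearly all actives have a fitted effect of over 55% in size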
# Target sequence (P08659 whole entry, looked up): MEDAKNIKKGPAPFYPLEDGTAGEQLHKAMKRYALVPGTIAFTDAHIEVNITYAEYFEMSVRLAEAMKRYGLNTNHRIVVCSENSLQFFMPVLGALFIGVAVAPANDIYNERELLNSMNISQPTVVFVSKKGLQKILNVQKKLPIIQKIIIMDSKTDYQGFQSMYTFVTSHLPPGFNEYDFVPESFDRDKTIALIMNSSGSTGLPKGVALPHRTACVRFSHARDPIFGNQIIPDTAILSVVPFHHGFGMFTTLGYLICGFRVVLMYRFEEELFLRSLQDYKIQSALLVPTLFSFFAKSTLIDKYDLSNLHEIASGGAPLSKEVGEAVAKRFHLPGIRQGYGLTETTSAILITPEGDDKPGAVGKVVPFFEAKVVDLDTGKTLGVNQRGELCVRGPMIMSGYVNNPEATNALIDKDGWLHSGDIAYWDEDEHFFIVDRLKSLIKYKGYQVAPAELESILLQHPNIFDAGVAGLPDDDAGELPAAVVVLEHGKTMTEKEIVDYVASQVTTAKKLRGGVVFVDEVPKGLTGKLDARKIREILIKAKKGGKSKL
#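 Purified P. pyralis luciferase, 10 nM final, with Km-level 10 uM D-luciferin and 10 uM ATP in 50 mM Tris acetate pH 7.5, 10 mM Mg acetate, 0.01% Tween-20, 0.05% BSA; 6-point qHTS titration about 60 µM downward; luminescence read.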
# Rab9 promoter act = activators of Rab9 promoter | Huh7 Rab9 promoter-luciferase reporter, luminescence, 24 h | 320,000 compounds, 2.8% hits | Potency, µM (highest dose often 9.22 µM), for the others: at the top dose activation, negative = inhibition, most hits filed as activators; also: % of control where 0% means no effect; nearly all actives have a fitted effect of over 60% in size
#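 Luminescence read-out: Huh7 cells stably expressing Rab9-luciferase, treated 24 h with compound at 37 °C, then lysed with luciferase reagent for 10 min at ambient before reading.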
# * = called active by the depositor; ? = inconclusive; nt = no result given. In the library only some 7.5% were active in any assay of this set; here they are far more common. Calls follow the shape of the dose curve; as a rule, active = well fitted curve in the direction sought with a large enough effect; inconclusive = small, poorly fitted or top-dose-only effect, or another doubt; inactive = no such curve, though single readings can be large; an effect the other way counts as inactive or inconclusive. Potency is read from the fitted curve at half-maximal effect.
SMILES,ELG1 genotox,SMN2 splice enh,NPC1 promoter act,FLuc counter,Rab9 promoter act
O=c1c2ccccc2sn1-c1cc(S(=O)(=O)N2CCOCC2)ccc1N1CCOCC1,-3%,4%,1%,4.8µM*,11%
CCOc1ccc(N=Cc2c(O)cc(C)oc2=O)cc1,-1%,4%,-2%,-18%,-5%
Cc1ccc(-n2[nH]c(C)c(C=Nc3ccc(S(=O)(=O)Nc4nccs4)cc3)c2=O)cc1C,9%,28%,-1%,19µM*,0%
O=C(c1ccc2c(c1)N(Cc1ccccc1F)C(=O)c1ccccc1S2(=O)=O)N1CCN(c2ccccc2F)CC1,nt,12%,nt,-1%,nt
COc1cc(NC(=O)COC(=O)c2ccc3ccccc3n2)cc(OC)c1,-3%,nt,-1%,-3%,-2%
CS(=O)(=O)Nc1ccc(C(=O)Nc2ccc(S(=O)(=O)Nc3nccs3)cc2)cc1,0%,nt,0%,-2%,0%
CSC1=NC(C)(C)C=C(/C=C/c2ccc(Cl)cc2Cl)N1,-3%,-34%,1%,?,-4%
CC(C)(CO)NC(=O)c1ccc2c(c1)C(=O)c1ccccc1-2,23µM*,nt,2.5µM*,19µM*,?
O=C(Cn1ccc(C(F)(F)F)n1)N/N=C/c1ccc2c(c1)OCO2,?,nt,23%,19µM*,6%
O=C(Nc1ccc2ccccc2n1)c1ccccc1Br,?,nt,?,3.4µM*,3.5µM*
COc1ccc(NC(=O)CSCC(=O)NCCc2ccccn2)cc1,5%,13%,4%,-9%,9%
COCCCNC(=O)c1ccc(Cn2c(=O)c3ccccc3n(Cc3cc(C)ccc3C)c2=O)cc1,-4%,18%,-4%,-7%,-4%
Brc1ccc(-c2nc(-c3ccncc3)no2)o1,18µM*,?,?,?,?
CCC(C)c1ccc(NC(=O)Nc2cccnc2)cc1 (stereo not given),?,nt,1.8µM*,1.7µM*,4.5µM*
COc1cc(NC(=O)c2ccccc2)c(C)cc1NC(=O)CC(CC(=O)O)c1ccccc1 (stereo not given),5%,nt,2%,13µM*,0%
COc1ccc(C2=NN(C(=O)c3cccs3)C(c3ccccc3O)C2)cc1 (stereo not given),5%,-19%,-4%,-1%,3%
Cn1c(C(=O)N2CCC(C(=O)NCCc3ccc(S(N)(=O)=O)cc3)CC2)cc2sccc21,nt,16%,nt,-2%,nt
O=c1cnnc(N/N=C/c2c[nH]c3ccccc23)[nH]1,5%,-2%,2%,-1%,-10%
COc1ccc(CNC(=O)c2ccc(SC)cc2OC)cc1,2%,8%,0%,-3%,2%
CCC(=O)Nc1cc(C)c(NC(=O)c2ccco2)cn1,-1%,-14%,1%,4%,-2%
CCN(CC)c1ccc2cc(-c3nc4ccccc4[nH]3)c(=O)oc2c1,0.15µM*,0%,0.28µM*,0.076µM*,0.1µM*
CCCCc1nnc(NC(=O)CSc2nc(O)c(Cc3ccccc3)c(=O)[nH]2)s1,1%,-50%,-2%,?,-7%
CCc1nnc(NC(=O)CCC(=O)Nc2ccc(Cl)cc2)s1,13%,nt,-3%,-1%,-3%
COCCNC(=O)Cc1c(C)c2c(cc(C)c3c(C(C)(C)C)coc32)oc1=O,4%,nt,-19%,2.7µM*,-8%
C/C(=N\NC(=O)c1ccn(C)n1)c1cccc(NC(=O)c2ccc(C)s2)c1,8%,?,?,3µM*,30%
SMILES,ELG1 genotox,SMN2 splice enh,NPC1 promoter act,FLuc counter,Rab9 promoter act
O=C(Nc1ccc2oc(-c3ccccc3)nc2c1)C1CCCO1 (stereo not given),18µM*,11µM*,2.2µM*,7.6µM*,2.8µM*
Cc1ccc(C(=O)/C=C/c2ccc(Br)cc2)o1,10%,-5%,-4%,2.4µM*,-2%
c1ccc2c(c1)ncn2CCOCCOCCn1cnc2ccccc21,-3%,-63%,-3%,1%,0%
O=C(Nc1sc2c(c1C(=O)O)CCCCC2)c1ccccc1F,-7%,5.6µM*,3.2µM*,11µM*,4µM*
N/C(=N\OC(=O)c1ccc(Cl)cc1)c1cccnc1,8.9µM*,8%,17%,1.3µM*,3%
Cc1cccc(-c2nc3c4ccccc4n(CC(=O)Nc4cccc(F)c4)c(=O)n3n2)c1,nt,nt,nt,24µM*,nt
COC(=O)c1ccccc1NC(=O)c1ccc2nc(CCc3ccccc3)oc2c1,nt,nt,nt,-12%,nt
O=C(O)CCC(=O)N1CCc2cc(S(=O)(=O)Nc3ccc4c(c3)OCCO4)ccc21,9%,-31%,-4%,-2%,0%
Cc1cccc(C)c1-n1cccc1/C=C1/C(=N)N2C(=NC1=O)SN=C2S(C)(=O)=O,0%,-37%,-1%,24µM*,-3%
Cc1ccc2c(Cl)cc(Cl)c(OCc3c(C)noc3C)c2n1,6%,12%,-3%,0%,-2%
O=C(Oc1ccc2c(c1)O/C(=C\c1ccncc1)C2=O)c1ccccc1,5%,13%,-8%,-12%,1%
Cc1ccc(NC(=O)NCCOCCn2c(=O)oc3ccccc32)cc1F,nt,1%,nt,-1%,nt
Oc1ccc(Br)cc1C=Nc1ccc(Cl)cc1,3%,-39%,2%,?,-1%
O=C(O)c1ccccc1NC(=O)c1ccccc1Nc1ccccc1,-7%,nt,5%,17µM*,-3%
O=[N+]([O-])c1ccccc1CSc1nc2ccccc2o1,?,20µM*,?,19µM*,?
CCN(CC)S(=O)(=O)c1ccc(N2CCOCC2)c(NC(=O)CCC2CCCCC2)c1,0%,-7%,-6%,-12%,2%
CC(C)COc1ccc(C(=O)Nc2cccc(-c3nc4ccccc4[nH]3)c2)cc1,nt,-15%,nt,?,nt
Clc1ccc(CNc2nc3ccccc3c3nc(-c4cccnc4)nn23)cc1,nt,-3%,nt,0%,nt
CSc1nc2ncc3c(n2n1)CC(C)(C)CC3=O,-1%,1%,-6%,1%,-5%
COC(=O)c1ccc(OCC(=O)c2ccc(O)cc2O)cc1,10%,-7%,?,6.7µM*,4%
Cc1ccnc(NC(=O)CCC2CCCCC2)c1,8.2µM*,?,?,11µM*,?
CCCN(C(=O)c1ccco1)c1nnc(-c2ccccc2C)s1,?,nt,21%,12µM*,?
COc1cccc(-c2cc(C(=O)Nc3ccc(Br)c(C)c3)[nH]n2)c1,nt,nt,nt,-6%,nt
CCC(=O)Nc1ccc2c(c1)C(=O)c1ccccc1C2=O,?,11µM*,1.6µM*,3.8µM*,1.3µM*
COc1ccc2nc(NC(=O)CSc3n[nH]c(N)n3)sc2c1,15µM*,nt,?,9.5µM*,?
COc1cccc(-c2ccc3c(N)c(C(=O)NC4CC4)sc3n2)c1,?,nt,2µM*,3µM*,?
COC(=O)c1ccc(C(=O)NC(=S)Nc2nc3c(s2)CCCC3)cc1,11%,?,4µM*,15µM*,?

# Assay outcomes (PubChem BioAssay)
